From PubChem BioAssay AID1845225 (National Center for Advancing Translational Sciences (NCATS), 2023)
Results filed as inconclusive are left out. The source made the active and inactive calls. The call rests on the fitted dose curve; in most records, active means well fitted curve in the direction sought with a large enough effect; inconclusive means small, poorly fitted or top-dose-only effect, or effect the other way, or another doubt; inactive means no such curve, though single readings can be large or run the other way.

Assay: Confirmatory redox qHTS assay for identification of artifact compounds.
Details: Amplex Red/HRP redox cycling with DTT, fluorescence; series mostly up to 39 µM
Outline: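 Amplex Red (25 uM final) and HRP (250 mU/mL final) in HBSS, compound 15 min, then 250 uM DTT final 30 min, room temperature, dark; fluorescence 525/598 nm, normalized to DMSO and 10 uM DA3003, Hill fitted.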

outcome, inactive:
CC[C@H](C)CCCCC(=O)N[C@@H](CCN)C(=O)N[C@H](C(=O)N[C@@H](CCN)C(=O)N[C@H]1CCNC(=O)[C@@H]([C@H](C)O)NC(=O)[C@H](CCN)NC(=O)[C@H](CCN)NC(=O)[C@H](CC(C)C)NC(=O)[C@@H](CC(C)C)NC(=O)[C@H](CCN)NC1=O)[C@@H](C)O
COc1ccc(-c2cc(=O)c3ccccc3o2)cc1
CCOC(=O)c1ccccc1NC(=O)Cn1c(=O)n(-c2cccc(C)c2)c(=O)c2c1c1cc(C)ccc1n2C
CC1(C)CC(=O)c2cc(C(=O)NCCc3ccccc3)c(=O)[nH]c2C1
COc1ccc(NC(=O)Nc2cccc(-c3noc(C)n3)c2)cc1
O=C1c2ccccc2C(=O)N1c1cnc2ccccc2c1
CC(C)Oc1ccc(C(=O)N2CCC(c3nc4ccccc4s3)CC2)cc1
COc1ccc(-c2nc(CS(=O)CC(=O)NCCc3ccccc3)c(C)o2)cc1OC (stereo not given)
COc1ccc(NC(=O)CSc2nc(-c3ccccc3)nc3c2Cc2c(CO)cnc(C)c2O3)cc1Cl
CC(=NCc1ccccc1)c1ccccc1O
O=C(CN1C(=O)CCn2nc(-c3ccccc3)cc21)NCc1ccc(Cl)cc1
Cc1cc(C(=O)N2CCN(c3cccc(Cl)c3)CC2)c2c(C)nn(-c3ccccc3Cl)c2n1
O=C1c2oc3ccc(F)cc3c(=O)c2C(c2cccc([N+](=O)[O-])c2)N1CCCN1CCOCC1 (stereo not given)
CNC(=O)c1ccc(Nc2nnc(-c3ccc(C)c(S(=O)(=O)N4CCOCC4)c3)c3ccccc23)cc1
CCC(C)NC(=O)c1ccc2nc(-c3cccs3)c(-c3cccs3)nc2c1 (stereo not given)
Cc1ccc(OCCn2c(CCNC(=O)c3c(F)cccc3F)nc3ccccc32)cc1
Cc1nc2ccc(S(=O)(=O)N(CC(=O)Nc3ccc(F)cc3F)Cc3ccccc3)cc2s1
COC(=O)c1ccccc1NC(=O)[C@H]1O[C@@H]2OC(C)(C)O[C@@H]2[C@H]2OC(C)(C)O[C@H]21
COc1cc2c(NC3CCN(C)CC3)nc(N3CCCN(C)CC3)nc2cc1OCCCCC(N)=O
C[C@@H]1CC2C3CCC4=CC(=O)C=C[C@]4(C)[C@@]3(F)C(O)C[C@]2(C)[C@@]1(O)C(=O)COC(=O)c1cccc(S(=O)(=O)O)c1 (stereo not given in full)
Cc1ccc(C(=O)CSc2nc(-c3ccccc3)nc3c2CCCC3)c(C)c1
O=C(COc1ccc(Cl)cc1)Nc1ccc2nc(SCC(=O)N3CCCC3)sc2c1
Cc1ccc(CNC(=O)c2c(-c3ccccc3Cl)noc2C)o1
CCOC(=O)C(=O)NCC(c1cccnc1)N1CCN(c2ccccc2)CC1 (stereo not given)
CCc1ccc(CN2C(=O)c3ccccc3C2C(=O)NCCc2ccc(OC)c(OC)c2)cc1 (stereo not given)
COc1ccc(CCNC(=O)c2cc(=O)[nH]c3ccc(S(=O)(=O)N4CCCCC4)cc23)cc1OC
COc1ccc(Cn2c(SCc3ccc(C(=O)NC4CCCCC4)cc3)nc3ccncc32)cc1
COc1cc2nc(N3CCCCC3)nc(NC3CCN(Cc4ccccc4)CC3)c2cc1OC
CCOc1ccc(C[C@H]2NC(=O)CCSSC[C@@H](C(=O)N3CCC[C@H]3C(=O)N[C@@H](CCCN)C(=O)NCC(N)=O)NC(=O)[C@H](CC(N)=O)NC(=O)[C@H]([C@@H](C)O)NC(=O)[C@H]([C@@H](C)CC)NC2=O)cc1
CN(C)CCNC(=O)CN1C(=O)CCn2nc(-c3cn(C)c4ccccc34)cc21
O=C1c2ccccc2C(=O)N1c1ccc2ncccc2c1
Oc1ccc(CNc2cccc(F)c2F)c2cccnc12
COc1ccc(C(=O)Nc2nc3c(s2)CCCC3)cc1Cl
O=S(=O)(c1ccc(Cl)cc1)N1CCC(c2ccncc2)CC1
CCCC(=O)O[C@]1(C(=O)COC(C)=O)CC[C@H]2[C@@H]3C[C@H](F)C4=CC(=O)C=C[C@]4(C)[C@@]3(F)[C@@H](O)C[C@@]21C
O=c1c2ccccc2sn1-c1cc(S(=O)(=O)N2CCOCC2)ccc1N1CCCCC1
CC1CCCCN1CCCNC(=O)Cn1ncc2c3ccccc3n(Cc3ccccc3)c2c1=O (stereo not given)
Cn1cc(CN(C(=O)Nc2ccc(Cl)c(Cl)c2)C2CCCCC2)c2ccccc21
Cc1ccc(C)c(N2CCN(S(=O)(=O)c3cc(Br)cc4c3N(C(=O)C3CC3)CC4)CC2)c1
Cc1cc(C)nc(NC(=S)N2CCN(c3ccc(F)c(F)c3F)CC2)c1
